From PubChem BioAssay (Tox21)
Records with an inconclusive call do not appear. Values without a mark were called inactive. Calls of active or inactive are those of the source. Calls follow the shape of the dose curve; as a rule, active = well fitted activation curve with a large enough effect in the repeat runs; inconclusive = weak or mixed curves; inactive = flat fitted curve, though single readings scatter.

experiment: A CellTox Green Cytotoxicity Assay to monitor cytotoxicity in HEK293 cells - 32 hour (AID 1224881); conditions: CellTox Green fluorescence; series mostly up to 76.8 µM; cytotoxicity increase: at the top concentration; also: nearly all actives have a fitted effect of over 40% in size
Description: National Center for Advancing Translational Sciences [NCATS]
NIH Chemical Genomics Center [NCGC]
U.S. Environmental Protection Agency [EPA]
National Institutes of Environmental Health Sciences [NIEHS]
National Toxicology Program [NTP]
Cell-based models are critical for drug discovery. Determining the natural cytotoxic effects resulting from test compounds is an essential research activity. A CellTox Green Cytotoxicity Assay to monitor cytotoxicity in real time of continues cell culture during 40 hours of the compound treatment was used to screen Tox21 10K library compounds in Hek293 cells. CellTox Green Cytotoxicity Assay is a nonlytic, homogeneous, biofluorescent method to measure cytotoxicity in cell culture after experimental manipulation. The assay system uses a proprietary asymmetric cyanine dye that is excluded from viable cells but preferentially stains the dead cell's DNA. […] Viable cells produce no appreciable increases in fluorescence. Therefore, the fluorescence signal produced by the binding interaction with dead cell DNA is proportional to cytotoxicity.
The mixture of Hek293 cell suspension and reagents were dispensed at 600cells/6 ul/well in 1536-well tissue culture treated black solid bottom plates using a Multidrop dispenser. After the assay plates were incubated at a 37 C/5% CO2 incubator for 5 hours, 23 nL of compounds dissolved in DMSO, positive and negative controls was transferred to the assay plate by a pintool work station. The plates were incubated at 37 C for 40 hours. The fluorescence intensity were measured at 0h, 8h, 16h, 24h, 32h and 40h time points using ViewLux plate reader during compound treatment.
% is scaled to controls: 0 for no effect and ±100 for the full control effect; potency is read from the fitted curve at half-maximal effect.

Row | Structure (SMILES) | cytotoxicity increase | Potency
1 | COC(=O)C(C)=O | -8.29% | 
2 | OC(CCN1CCCCC1)(c1ccccc1)C1CCCCC1 (stereo not given) | 6.5% [at 35.3 µM] | 
3 | O=C(O)C(c1ccc(Cl)cc1)c1ccc(Cl)cc1 | -2.13% | 
4 | CCC(C)N(C)C(=O)c1cc2ccccc2c(-c2ccccc2Cl)n1 (stereo not given) | 8.74% [at 35.3 µM] | 
5 | OCCC1CCCCN1 (stereo not given) | -1.74% | 
6 | Cn1c(=O)c2c(ncn2CC(O)CO)n(C)c1=O (stereo not given) | 3.46% [at 35.3 µM] | 
7 | O=c1[nH]cnc2ccccc12 | -0.765% | 
8 | NC[C@H]1O[C@H](O[C@H]2[C@H](O)[C@@H](O[C@H]3O[C@H](CO)[C@@H](O)[C@H](N)[C@H]3O)[C@H](N)C[C@@H]2N)[C@H](O)[C@@H](O)[C@@H]1O | 10.5% [at 6.97 µM] | 
9 | C=CC(=O)OCC(C)OCC(C)OCC(C)OC(=O)C=C (stereo not given) |  | 54.9 µM (active)
10 | Nc1cnn([C@@H]2O[C@H](CO)[C@@H](O)[C@H]2O)c(=O)n1 | -7.06% | 
11 | Oc1ccc(O)c2c(O)cccc12 | -43.5% | 
12 | CC(O)C1CCCCC1 (stereo not given) | 3.72% | 
13 | O=C1[C@H](CC[C@H](O)c2ccc(F)cc2)[C@@H](c2ccc(O)cc2)N1c1ccc(F)cc1 | 0.529% [at 35.3 µM] | 
14 | CCCOc1ccc2nc(NC(=O)OC)[nH]c2c1 | -15.4% [at 35.3 µM] | 
15 | O=C(Cl)c1c(Cl)cccc1Cl | -3.77% | 
16 | C[C@@H](C1=C(CCN(C)C)Cc2ccccc21)c1ccccn1 | 11.2% [at 35.3 µM] | 
17 | CCCCCC/C=C/C=O | -9.46% | 
18 | CC/C(=C\C(=N/O)C(N)=O)C(C)[N+](=O)[O-] (stereo not given) | -0.282% | 
19 | CN1CCC(=C2c3ccccc3CCc3sccc32)CC1 | 8.99% [at 35.3 µM] | 
20 | CC(=O)N(O)CCCCCNC(=O)CCC(=O)N(O)CCCCCNC(=O)CCC(=O)N(O)CCCCCN | -32.2% [at 35.3 µM] | 

Row | Structure (SMILES) | cytotoxicity increase | Potency
21 | O=[N+]([O-])c1cc[n+]([O-])cc1 | 2.88% | 
22 | CC(=O)O[C@@H]1C(=O)O[C@@H]2[C@H]1OC(=O)[C@@H]2OC(C)=O | 15.5% [at 35.3 µM] | 
23 | O=C(O)/C=C/c1cnc[nH]1 | -3.38% | 
24 | CC(C(=O)O)c1ccc(C(=O)c2ccccc2)s1 (stereo not given) | 8.37% [at 35.3 µM] | 
25 | CC(=O)/C=C/C1C(C)=CCCC1(C)C (stereo not given) | -0.327% | 
26 | N#CCc1cccc(C(F)(F)F)c1 | -17.7% | 
27 | CC(=O)c1c(C)c([N+](=O)[O-])c(C(C)(C)C)c([N+](=O)[O-])c1C | 3.29% | 
28 | CC1=CCC(C(C)C)C=C1 (stereo not given) | 0.97% | 
29 | CN(C)C/C=C(/c1ccc(Br)cc1)c1cccnc1 | -1.69% [at 35.3 µM] | 
30 | CC(C)(C)c1cc(O)c(C(C)(C)C)cc1O | 5.47% | 
31 | Cc1ccccc1N=Nc1ccc(N=Nc2c(O)ccc3ccccc23)c(C)c1 | -14% [at 35.3 µM] | 
32 | COc1ccc(C(C)=O)cc1 | -10.6% | 
33 | CCCC[C@H]1CN(CC2CCOCC2)C(=O)OC12CCN(C1(C)CCN(C(=O)c3c(C)ncnc3C)CC1)CC2 | -0.733% | 
34 | CC(C)c1ccccc1C(C)C | 3.04% | 
35 | CCCCCCCCCO | -8.85% | 
36 | O=C(Nc1ccccc1)OCC(CN1CCCCC1)OC(=O)Nc1ccccc1 (stereo not given) | -2.51% [at 35.3 µM] | 
37 | CC(C)(C)C1CCCCC1O (stereo not given) | -17% | 
38 | CC(C)(C)c1ccc(S)cc1 | 15.1% | 
39 | CN(C)CCCOc1nn(Cc2ccccc2)c2ccccc12 | -4.69% [at 35.3 µM] | 
40 | CCN(CC)C(C)=O | -5.82% | 
